Source: the supplement of paper PMC5662767
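Further: flow cytometry read-out as median GFP intensity of gated cells, compounds added 30 min before Hh-conditioned or mock medium, mock-treated cells serving as unstimulated baseline.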

What follows are compounds tested on Drosophila S2 cl14 SmoIP sensor cells (assay: normalized SmoIP GFP fluorescence (untreated unstimulated = 0%, untreated Hh-stimulated = 100%); higher = more Smo activation sensor fluorescence). Settings: stimulation: mock conditioned medium (-Hh); compound concentration: 2 uM; 24 h.
In the case of `C=CC(=O)Nc1cccc(Oc2nc(Nc3ccc(N4CCN(C)CC4)cc3)ncc2Cl)c1`, the “normalized SmoIP GFP fluorescence” value is reported as 11%.
With `C=CC(=O)Nc1cccc(Sc2nc(Nc3ccc(N4CCN(C)CC4)cc3)ncc2Cl)c1` the “normalized SmoIP GFP fluorescence” value was 36.2%.
With `CCc1ccc(/C=C2/SC(=S)NC2=O)cc1` the “normalized SmoIP GFP fluorescence” value was -1.63%.
`COc1c(C)c2c(c(O)c1C/C=C(\C)CCC(=O)OCCN1CCOCC1)C(=O)OC2` [Mycophenolate-mofetil-(CellCept)] was tested, and the “normalized SmoIP GFP fluorescence” value was 5.98%.
With `COc1cc(OC)c2c(=O)[nH]c(-c3cc(C)c(OCCO)c(C)c3)nc2c1` the “normalized SmoIP GFP fluorescence” value was -3.16%.
